Experimental data published in the supplement of paper PMC7057948, “A genome-wide approach for identification and characterisation of metabolite-inducible systems” (Nature Communications, 2020).

What was measured:
Settings in all cases: inducer concentration 5 mM; 6 h; Cupriavidus necator H16; minimal medium + 0.4% gluconate
[1] = test system: AraC/P_araBAD L-arabinose biosensor (pEH176); experiment: relative induction of RFP reporter vs primary effector; higher = stronger activation
Description: (§1)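 Orthogonality screen of 21 primary inducers against 21 transcription factor/inducible promoter–mRFP biosensors in C. necator H16 in minimal medium, robotic 96-well format, 5 mM inducer, 30 °C. OD-normalised RFP fluorescence was read 6 h later and expressed as relative induction (%) = 100 × (FL compound − FL uninduced)/(FL primary inducer − FL uninduced); mean of n=4. Cognate pairs (100% by definition) omitted.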

[2] = test system: BadR/P_H16_RS27200 cyclohexanecarboxylate biosensor (pEH159); experiment: as above
Description: as §1

[3] = test system: BenM/P_H16_RS09790 benzoate biosensor (pEH148); experiment: as above
Description: as §1

[4] = test system: FdsR/P_H16_RS03165 formate biosensor (pEH134); experiment: as above
Description: as §1

[5] = test system: GabR/P_H16_RS23655 GABA biosensor (pEH256); experiment: as above
Description: as §1

[6] = test system: HpdA/P_H16_RS24175 L-tyrosine biosensor (pEH158); experiment: as above
Description: as §1

[7] = test system: NahR/P_H16_RS08125 salicylate biosensor (pEH042); experiment: as above
Description: as §1

[8] = test system: OapR/P_H16_RS01330 beta-alanine biosensor (pEH147); experiment: as above
Description: as §1

[9] = test system: PcaQ/P_H16_RS30145 3,4-dihydroxybenzoate biosensor (pEH161); experiment: as above
Description: as §1

[10] = test system: PhgR/P_H16_RS05530 phenylglyoxylate biosensor (pEH155); experiment: as above
Description: as §1

[11] = test system: SauR/P_H16_RS13695 sulfonatoacetate biosensor (pEH157); experiment: as above
Description: as §1

[12] = test system: TtdR/P_H16_RS10665 tartrate biosensor (pEH083); experiment: as above
Description: as §1

[13] = test system: XdhR/P_H16_RS05055 xanthine biosensor (pEH154); experiment: as above
Description: as §1

[14] = test system: heterologous L-rhamnose-inducible system; experiment: as above
Description: as §1

[15] = test system: heterologous acrylate-inducible system; experiment: as above
Description: as §1

[16] = test system: heterologous cumate-inducible system; experiment: as above
Description: as §1

[17] = test system: heterologous itaconate-inducible system; experiment: as above
Description: as §1

[18] = test system: AcoR/P_H16_RS19445 acetoin biosensor (pEH052); experiment: as above
Description: as §1

[19] = test system: PhgR/P_H16_RS05530 phenylglyoxylate biosensor (pEH155); experiment: relative induction of RFP reporter vs primary effector (background-corrected); higher = stronger activation of the biosensor
Description: (§2)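 C. necator H16 strains, each carrying one of 21 transcription factor/inducible promoter–mRFP biosensor plasmids, were grown in minimal medium in 96-well plates (robotic platform). Each was exposed to 46 structurally or metabolically related compounds at 5 mM at 30 °C. OD-normalised RFP fluorescence was read 6 h later and expressed as relative induction (%) = 100 × (FL compound − FL uninduced)/(FL primary inducer − FL uninduced); mean of n=4.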

[20] = test system: AcoR/P_H16_RS19445 acetoin biosensor (pEH052); experiment: as above
Description: as §2

[21] = test system: AraC/P_araBAD L-arabinose biosensor (pEH176); experiment: as above
Description: as §2

[22] = test system: BenM/P_H16_RS09790 benzoate biosensor (pEH148); experiment: as above
Description: as §2

[23] = test system: FdsR/P_H16_RS03165 formate biosensor (pEH134); experiment: as above
Description: as §2

[24] = test system: GabR/P_H16_RS23655 GABA biosensor (pEH256); experiment: as above
Description: as §2

[25] = test system: HpdR/P_H16_RS18295 3-hydroxypropanoate biosensor (pEH010); experiment: as above
Description: as §2

[26] = test system: KynR/P_H16_RS14030 L-kynurenine biosensor (pEH136); experiment: as above
Description: as §2

[27] = test system: NahR/P_H16_RS08125 salicylate biosensor (pEH042); experiment: as above
Description: as §2

[28] = test system: OapR/P_H16_RS01330 beta-alanine biosensor (pEH147); experiment: as above
Description: as §2

[29] = test system: PcaQ/P_H16_RS30145 3,4-dihydroxybenzoate biosensor (pEH161); experiment: as above
Description: as §2

[30] = test system: PhhR/P_H16_RS18365 L-phenylalanine biosensor (pEH137); experiment: as above
Description: as §2

[31] = test system: SauR/P_H16_RS13695 sulfonatoacetate biosensor (pEH157); experiment: as above
Description: as §2

[32] = test system: TtdR/P_H16_RS10665 tartrate biosensor (pEH083); experiment: as above
Description: as §2

[33] = test system: XdhR/P_H16_RS05055 xanthine biosensor (pEH154); experiment: as above
Description: as §2

[34] = test system: heterologous inducible system pEH002 (rhamnose/acrylate/cumate/itaconate set); experiment: as above
Description: as §2

[35] = test system: heterologous inducible system pEH020 (rhamnose/acrylate/cumate/itaconate set); experiment: as above
Description: as §2

[36] = test system: heterologous inducible system pEH040 (rhamnose/acrylate/cumate/itaconate set); experiment: as above
Description: as §2

[37] = test system: heterologous inducible system pEH086 (rhamnose/acrylate/cumate/itaconate set); experiment: as above
Description: as §2
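For relative induction of RFP reporter vs primary effector (background-corrected) in this document: RFP excited at 585 nm with emission read at 620 nm, culture medium blanks subtracted from fluorescence and absorbance prior to normalisation.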

CC(=O)C(C)O (configuration not stated) [acetoin] was tested, and the “relative induction of RFP reporter” value [1] was 0.00953%, the “relative induction of RFP reporter” value [2] was -0.805% and the “relative induction of RFP reporter” value [3] was -0.0473%. For the same compound, the “relative induction of RFP reporter” value [4] was -6.92%, the “relative induction of RFP reporter” value [5] was -1.36% and the “relative induction of RFP reporter” value [6] was -0.195%. For the same compound, the “relative induction of RFP reporter” value [7] was 0.00159%, the “relative induction of RFP reporter” value [8] was -0.507% and the “relative induction of RFP reporter” value [9] was -0.169%. The “relative induction of RFP reporter” value [10] was -0.461%, the “relative induction of RFP reporter” value [11] was -0.0229% and the “relative induction of RFP reporter” value [12] was 0.102%. The “relative induction of RFP reporter” value [13] was -0.695%, the “relative induction of RFP reporter” value [14] was -0.0013% and the “relative induction of RFP reporter” value [15] was -1.85%. For the same compound, the “relative induction of RFP reporter” value [16] was -1.61% and the “relative induction of RFP reporter” value [17] was 0.0808%.

In the case of O=C(O)c1ccccc1O [salicylate], the “relative induction of RFP reporter” value [18] is reported as -1.02%, the “relative induction of RFP reporter” value [1] is reported as -0.0255% and the “relative induction of RFP reporter” value [2] is reported as -0.169%. The “relative induction of RFP reporter” value [3] was 1.72%, the “relative induction of RFP reporter” value [4] was -11.3% and the “relative induction of RFP reporter” value [5] was 1.28%. For the same compound, the “relative induction of RFP reporter” value [6] was -0.0712%, the “relative induction of RFP reporter” value [8] was -0.51% and the “relative induction of RFP reporter” value [9] was -0.391%. The “relative induction of RFP reporter” value [10] was -0.369%, the “relative induction of RFP reporter” value [11] was 0.0177% and the “relative induction of RFP reporter” value [12] was -0.317%. The “relative induction of RFP reporter” value [13] was -0.278%, the “relative induction of RFP reporter” value [14] was 0.019% and the “relative induction of RFP reporter” value [15] was -1.06%. For the same compound, the “relative induction of RFP reporter” value [16] was 0.792% and the “relative induction of RFP reporter” value [17] was -0.0867%.

In the case of O=CC(=O)O, the “relative induction of RFP reporter” value [19] is reported as -0.587%.

For NCCS(=O)(=O)O [taurine], the “relative induction of RFP reporter” value [20] was -0.255%, the “relative induction of RFP reporter” value [21] was -0.0412% and the “relative induction of RFP reporter” value [22] was -0.0223%. The “relative induction of RFP reporter” value [23] was -0.473%, the “relative induction of RFP reporter” value [24] was -1.59% and the “relative induction of RFP reporter” value [25] was -0.142%. The “relative induction of RFP reporter” value [26] was -0.215%, the “relative induction of RFP reporter” value [27] was 0.0156% and the “relative induction of RFP reporter” value [28] was 0.934%. For the same compound, the “relative induction of RFP reporter” value [29] was 3.14%, the “relative induction of RFP reporter” value [19] was -0.395% and the “relative induction of RFP reporter” value [30] was -0.387%. For the same compound, the “relative induction of RFP reporter” value [31] was 2.29%, the “relative induction of RFP reporter” value [32] was 0.0679% and the “relative induction of RFP reporter” value [33] was -0.494%. The “relative induction of RFP reporter” value [34] was 0.00496%, the “relative induction of RFP reporter” value [35] was -0.468% and the “relative induction of RFP reporter” value [36] was -0.555%. For the same compound, the “relative induction of RFP reporter” value [37] was 0.38%.

With N[C@@H](Cc1ccccc1)C(=O)O [L-phenylalanine] the “relative induction of RFP reporter” value [18] was -1.77%, the “relative induction of RFP reporter” value [1] was -0.0146% and the “relative induction of RFP reporter” value [2] was -0.263%. The “relative induction of RFP reporter” value [3] was -0.0737%, the “relative induction of RFP reporter” value [4] was -4.81% and the “relative induction of RFP reporter” value [5] was -2.3%. The “relative induction of RFP reporter” value [6] was 57.7%, the “relative induction of RFP reporter” value [7] was 0.00484% and the “relative induction of RFP reporter” value [8] was -1.24%. The “relative induction of RFP reporter” value [9] was -0.267%, the “relative induction of RFP reporter” value [10] was -0.485% and the “relative induction of RFP reporter” value [11] was -0.0265%. For the same compound, the “relative induction of RFP reporter” value [12] was 0.153%, the “relative induction of RFP reporter” value [13] was -1.38% and the “relative induction of RFP reporter” value [14] was 0.00514%. For the same compound, the “relative induction of RFP reporter” value [15] was -1.94%, the “relative induction of RFP reporter” value [16] was -2.37% and the “relative induction of RFP reporter” value [17] was -0.26%.
